Each sequence was assayed on PXR homodimer (NR concentration 270 nM) (assay: PBM binding z-score (relative to random genomic background probes); higher = stronger binding; sequences stand for … in GC…GCGATTGACAGCGTAGAATGAAGG).
How it was run: (§1)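 On custom Agilent 4×180K arrays, double-stranded probes with 34-nt variable regions carried direct-repeat seeds, single-nucleotide variants, half-site ablations or random human genomic background. Ligand-free nuclear receptor dimers were applied for 1 h, and binding was read with antibodies against each partner (one per run). Binding z-scores come from regression-normalized fluorescence, with the random background probes as reference.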

Row | Sequence | PBM binding z-score
1 | TCTCGGAGGACACGACAGGTCAGAGCTCGACATC | -0.142
2 | CCTCGGAGGACTGAAGGTCAGAGCTGTCCGCTTT | -0.196
3 | TCGGACAGGTGAAGGTAACTCAGGTACGCAGTCG | 0.228
4 | CCGTACGGGTCACTCCAGGTTATAGCATCGGAGT | 0.156
5 | TCGAGTAGGTTAGGGGAATTCAGAATGGCGTCGA | 0.0558
6 | CGTTACGGGTCACGAGGTTATAGCACGACGAGCG | 0.178
7 | GGAACGAGGACATTCGAGTTGATAGCATGGCGAT | 0.409
8 | CGTCAAAGTTCTACTAAGGTAACGTAAAGCACGC | -0.028
9 | TCATATAGGTAAAGGTGACAGTCGAACGATATGA | 0.245
10 | CTCGAAAGGTCGTGCTCAGGAGAGTATACCAAAC | 0.45
11 | GGAACGAGGGCATTCGAGTTTATAGCATGGCGAT | 7.33
12 | GATACAGGGTCACGGCCAGAGTACGCGTATTGAT | 0.0972
13 | ATATGTAAGTTATCGGGTCATTCAGTTTGCGCAT | 6.97
14 | TCACCAAGGTGAGCTGAGGTCGTTGATCCAACTC | -0.0817
15 | GCATATCGGTAATACAAGGTGAAAGTCCGATTGT | 0.188
16 | ACAGACAGGTGATGAAGGTCACTCAGGCTATCAT | 2.02
17 | ACAGACAGGTGCTGAAGGTAACTCAGGCTATCAT | -0.113
18 | CCTTACGGGTCAAGGTTCTAGCACGGGTGGTACG | -0.35
19 | ACTAGCAGGCAAAGTTTGGGTCACTCAAACAAAG | -0.439
20 | GATACAGGGTCAGCTAGAGGCCAGGGTATGGAAA | 0.0758

Row | Sequence | PBM binding z-score
21 | ACTAGCAGGCCAAGTTTGCGTCACTCAAACAAAG | -0.479
22 | GTACCAAGGTGAATAGGTAGTTGATGAGTAGGCG | -0.0218
23 | ATCGAAAGGTCGACAAGGTGAGTATACACCGTTT | 0.683
24 | CAGCCTAGGTCAGGGGCAGTATAGGAGGAACGTT | -0.048
25 | CAAGACAGGTGAAAGGTAACTCAGTCTGGTACGC | 0.0379
26 | CAAACTAGGTCACAGAGGTCAAAATCCGTGCGTA | 10.3
27 | TATACAGGGTCAAAGGCCAGGGTACGAATGTCGA | 0.905
28 | TCTTGGAGATCAGCAGGTTAAGAAAGCTGGCCAA | -0.366
29 | TGAATGCGGTTATAAGATCAGGGAACGTTGCAAA | 0.0437
30 | CCAGACAGGTGAAAGGTATCTCAGTCTGGTACGC | -0.341
31 | CGTCAAAGTTCAACTAAGGCAACGTAAAGCACGC | 4.13
32 | GCTGCTAGGTGAGGTTGGTCAGCTAACGGGTACG | -0.63
33 | CAAACTAGGTCAAGAGGTCAAGGTCCGCTTCCCG | 1.72
34 | ATATGTAGGTTAAGGGACATTCAGGTTGGTTCGC | 0.687
35 | CCGACTGGGGCATAAGGTTACCGTAAGCCAGCCC | -0.911
36 | CGAACTAGGTCAAGGACAGTGACTCTCCGCACGC | -0.264
37 | ACTAGCAGGCCAAGTTTGGGTCAGTCAAACAAAG | -0.463
38 | CCTACTGGGCCATTCCGAGGTCATTGATCATATG | 4.22
39 | CCAGACAGGTGAAAGCTAACTCAGTCTGGTACGC | -0.314
40 | CGTCCAAGGTCAGAGGTCAGTGAAGAGATGACGG | 1.13

The sequences below were run on RARa:RXR (NR concentration 270 nM, RXRa partner concentration 90 nM) in the same assay as above.
How it was run: as §1

Row | Sequence | PBM binding z-score
41 | TCTCGGAGGACACGACAGGTCAGAGCTCGACATC | 1.6
42 | CCTCGGAGGACTGAAGGTCAGAGCTGTCCGCTTT | 1.28
43 | TCGGACAGGTGAAGGTAACTCAGGTACGCAGTCG | 0.44
44 | CCGTACGGGTCACTCCAGGTTATAGCATCGGAGT | 3.89
45 | TCGAGTAGGTTAGGGGAATTCAGAATGGCGTCGA | -0.0883
46 | CGTTACGGGTCACGAGGTTATAGCACGACGAGCG | 5.93
47 | GGAACGAGGACATTCGAGTTGATAGCATGGCGAT | 0.177
48 | CGTCAAAGTTCTACTAAGGTAACGTAAAGCACGC | 0.398
49 | TCATATAGGTAAAGGTGACAGTCGAACGATATGA | 1.44
50 | CTCGAAAGGTCGTGCTCAGGAGAGTATACCAAAC | 3.47
51 | GGAACGAGGGCATTCGAGTTTATAGCATGGCGAT | 1.14
52 | GATACAGGGTCACGGCCAGAGTACGCGTATTGAT | 6.41
53 | ATATGTAAGTTATCGGGTCATTCAGTTTGCGCAT | 2.93
54 | TCACCAAGGTGAGCTGAGGTCGTTGATCCAACTC | 2.65
55 | GCATATCGGTAATACAAGGTGAAAGTCCGATTGT | 0.793
56 | ACAGACAGGTGATGAAGGTCACTCAGGCTATCAT | 2.83
57 | ACAGACAGGTGCTGAAGGTAACTCAGGCTATCAT | -0.341
58 | CCTTACGGGTCAAGGTTCTAGCACGGGTGGTACG | 3.97
59 | ACTAGCAGGCAAAGTTTGGGTCACTCAAACAAAG | 1.32
60 | GATACAGGGTCAGCTAGAGGCCAGGGTATGGAAA | 4.28

Row | Sequence | PBM binding z-score
61 | ACTAGCAGGCCAAGTTTGCGTCACTCAAACAAAG | -0.264
62 | GTACCAAGGTGAATAGGTAGTTGATGAGTAGGCG | 0.256
63 | ATCGAAAGGTCGACAAGGTGAGTATACACCGTTT | 3.78
64 | CAGCCTAGGTCAGGGGCAGTATAGGAGGAACGTT | 1.33
65 | CAAGACAGGTGAAAGGTAACTCAGTCTGGTACGC | 1.92
66 | CAAACTAGGTCACAGAGGTCAAAATCCGTGCGTA | 6.58
67 | TATACAGGGTCAAAGGCCAGGGTACGAATGTCGA | 6.05
68 | TCTTGGAGATCAGCAGGTTAAGAAAGCTGGCCAA | 0.266
69 | TGAATGCGGTTATAAGATCAGGGAACGTTGCAAA | -0.0387
70 | CCAGACAGGTGAAAGGTATCTCAGTCTGGTACGC | 0.664
71 | CGTCAAAGTTCAACTAAGGCAACGTAAAGCACGC | 3.62
72 | GCTGCTAGGTGAGGTTGGTCAGCTAACGGGTACG | -0.358
73 | CAAACTAGGTCAAGAGGTCAAGGTCCGCTTCCCG | 7.29
74 | ATATGTAGGTTAAGGGACATTCAGGTTGGTTCGC | 1.15
75 | CCGACTGGGGCATAAGGTTACCGTAAGCCAGCCC | 1.66
76 | CGAACTAGGTCAAGGACAGTGACTCTCCGCACGC | 2.54
77 | ACTAGCAGGCCAAGTTTGGGTCAGTCAAACAAAG | 0.649
78 | CCTACTGGGCCATTCCGAGGTCATTGATCATATG | 3.88
79 | CCAGACAGGTGAAAGCTAACTCAGTCTGGTACGC | -0.197
80 | CGTCCAAGGTCAGAGGTCAGTGAAGAGATGACGG | 7.11
